Assay outcomes from PubChem BioAssay.
Most compounds without a hit are left out; they make up all but 2% or so of the library.
PGE2 EP2 inh = human EP2 receptor antagonists, primary screen, TR-FRET cAMP, C6 glioma cells; Prostaglandin E2 receptor EP2 subtype (Homo sapiens), P43116; C6 glioma cells expressing human EP2; cells stimulated with saturating PGE2; inhibition, % at 25 µM; 260,000 compounds, 0.52% hits; AID 1422, 2008;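 active = percent inhibition above 40 after rounding to a whole number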;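 note: rat C6 glioma host cells with rolipram phosphodiesterase inhibitor present; the protocol text gives 20 µM as final concentration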
EP2 modulator = EP2 receptor modulators, cAMP readout, primary screen, cell-based, HTRF cAMP, PGE2 stimulation | AID 940, 2007 | Prostaglandin E2 receptor EP2 subtype (Homo sapiens), P43116 | 260,000 compounds, 0.83% hits | induction, % at 25 µM | EP2-expressing cells, cAMP HTRF FRET, PGE2 co-stimulation;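 active = compounds whose cAMP rise, as percent of the full-agonist control response, exceeds 60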;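 note: rat C6 glioma line stably carrying human EP2 under a CMV promoter; the protocol text gives 20 µM as final concentration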
S1P4 ag = S1P4 receptor agonists, primary screen, cell-based. 220,000 compounds, 0.35% hits. activation, % at 4.98 µM. AID 1509, 2009. S1P4-expressing cell line, agonist reporter assay; in the data active = activation above about 11%
S1P4 antagonist = S1P4 receptor antagonists, primary screen, cell-based; S1P4-expressing cells, antagonist mode, reporter read-out; inhibition, % at 4.98 µM; 220,000 compounds, 0.26% hits; in the data active = inhibition above about 29%
S1P3 antagonist = S1P3 receptor antagonists, primary screen, cell-based; CHO S1P3 NFAT-BLA reporter, FRET fluorescence, antagonist mode; inhibition, % at 4.98 µM; 170,000 compounds, 0.27% hits;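 active = inhibition above the plate cutoff, the mean inhibition of test wells on that plate plus 3 SD, cut at about 28% in these data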;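 note: cells challenged with S1P at its EC80 of 0.8 µM; blue over green emission ratio from cleaved BLA substrate after 4 h stimulation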
S1P4 ag conf = S1P4 receptor agonists, retest, confirmation, cell-based, high throughput. S1P4 agonist cell-based reporter assay. activation, % at 4.98 µM. 740 compounds, 7% hits. shares compounds with S1P4 ag; in the data active = activation above about 12%
S1P1 agonist = S1P1 receptor agonists, human, counter-screen for S1P4 agonist project, cell-based | shares compounds with S1P4 ag | S1P1 agonist cell-based assay, activation | AID 1563, 2009 | activation, % at 4.98 µM | 740 compounds, 4% hits; in the data active = activation above about 21%
Target sequence (P21453 whole entry, looked up): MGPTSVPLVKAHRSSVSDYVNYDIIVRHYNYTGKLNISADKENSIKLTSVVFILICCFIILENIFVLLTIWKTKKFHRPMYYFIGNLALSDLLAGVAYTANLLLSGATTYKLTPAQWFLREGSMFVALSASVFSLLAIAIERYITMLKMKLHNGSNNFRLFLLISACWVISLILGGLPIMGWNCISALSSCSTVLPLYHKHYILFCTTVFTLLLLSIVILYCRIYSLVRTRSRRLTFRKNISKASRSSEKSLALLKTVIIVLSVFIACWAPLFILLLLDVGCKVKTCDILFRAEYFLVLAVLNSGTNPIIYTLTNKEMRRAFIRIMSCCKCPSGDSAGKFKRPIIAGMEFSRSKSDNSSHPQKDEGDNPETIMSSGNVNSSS
Each line names hits and unclear results; the compound was inactive in the other large screens (follow-up assays come after a bar, where shown).

Cc1c(C)c2cc(Cl)c(O)c(CN3CCCC(C)C3)c2oc1=O (centres undefined)	none (no result: S1P3 antagonist)
COc1cccc(C2=NOC(C(=O)N3CCN(C(=O)c4ccco4)CC3)C2)c1 (centres undefined)	S1P4 ag 37 | S1P4 ag conf inactive | S1P1 agonist inactive
FC(F)(F)c1cc(-c2ccccc2)nc(-n2cncn2)n1	none
O=[N+]([O-])c1cccc(NC(=S)NCCc2ccccc2)c1	S1P4 ag 20 | S1P4 ag conf inactive | S1P1 agonist inactive
O=[N+]([O-])c1ccc2c(c1)CNc1ccccc1O2	S1P4 ag 33 | S1P4 ag conf inactive | S1P1 agonist inactive
O=C(Nc1cccnc1)c1ccc(C(=O)Nc2cccnc2)cc1	none
COc1ccccc1C(=O)NC(=S)Nc1ccc(N2CCOCC2)c(Cl)c1	S1P4 ag 36 | S1P4 ag conf inactive | S1P1 agonist 81
CCOc1ccc(S(=O)(=O)n2c(C)nc3ccccc32)cc1	S1P4 ag 14 | S1P4 ag conf inactive | S1P1 agonist inactive
Cc1cccc(OCC(=O)Nc2ncn[nH]2)c1C	S1P4 ag 24 | S1P4 ag conf inactive | S1P1 agonist inactive
O=C(c1ccc(NS(=O)(=O)c2cccc3cccnc23)cc1)N1CCCCC1	S1P4 ag 23 | S1P4 ag conf inactive | S1P1 agonist inactive
Cn1cccc1C(=O)NC(=O)COC(=O)CNC(=O)CNC(=O)c1ccc(Cl)cc1Cl	S1P4 ag 22 | S1P4 ag conf inactive | S1P1 agonist inactive
Cc1ccc(NC(=O)Cn2cnc3ccccc32)cc1C	S1P4 ag 58 | S1P4 ag conf inactive | S1P1 agonist inactive
COc1ccc(CCN/C=C2/CC(=O)NC2=O)cc1OC	S1P4 ag 17 | S1P4 ag conf inactive | S1P1 agonist inactive
Cc1cc2c(s1)c1cnn(CC(=O)O)c(=O)c1n2Cc1ccc(F)cc1	none (no result: S1P4 ag, S1P4 antagonist, S1P3 antagonist)
O=C(Nc1ccc(N2CCOCC2)c(Cl)c1)C1CCCN(c2cccnn2)C1 (centres undefined)	none (no result: S1P4 ag, S1P4 antagonist, S1P3 antagonist)
Cc1cc(C)cc(NC(=O)CSc2ccc(-c3cccs3)nn2)c1	none
CCOC(=O)C1CCN(c2cc(C)nc3cc(-c4cccc(F)c4)nn23)CC1	S1P4 ag 13 | S1P4 ag conf inactive | S1P1 agonist inactive
O=C(COc1ccccc1)NCc1cccs1	S1P4 ag 14 (no result: S1P3 antagonist) | S1P4 ag conf inactive | S1P1 agonist inactive
O=C(CSc1ccc(-c2cccs2)nn1)Nc1ccccc1	S1P4 ag 35 | S1P4 ag conf inactive | S1P1 agonist inactive
CSc1nc(N)c(C#N)c(-c2ccc(Cl)cc2)c1C#N	S1P4 ag 11 | S1P4 ag conf inactive | S1P1 agonist inactive
COCCn1c(C)cc(/C=C2/NC(=O)N(c3cccc(Cl)c3)C2=O)c1C	S1P4 ag 105 | S1P4 ag conf inactive | S1P1 agonist inactive
O=[n+]1c2c(n([O-])c3cc(F)ccc31)CCCC2	S1P4 ag 21 (no result: PGE2 EP2 inh) | S1P4 ag conf inactive | S1P1 agonist inactive
O=C(Cn1cncn1)NCc1ccc(Cl)cc1	S1P4 ag 13 | S1P4 ag conf inactive | S1P1 agonist inactive
O=C(c1ccccc1)N1CCC(c2nc3c(nnn3Cc3ccccc3Cl)c(=O)[nH]2)CC1	S1P4 ag 55 (no result: S1P3 antagonist) | S1P4 ag conf inactive | S1P1 agonist inactive
CCn1c(SCC(=O)Nc2c(C)cccc2C)nnc1-c1ccco1	none (no result: S1P4 ag, S1P4 antagonist, S1P3 antagonist)
Cc1ccc2[nH]c(=O)c(CN(C)C(=O)c3cccs3)cc2c1	S1P4 ag 22 | S1P4 ag conf inactive | S1P1 agonist inactive
Cc1ccc2nsnc2c1S(=O)(=O)N(Cc1ccccc1)Cc1cc2cccc(C)c2[nH]c1=O	none (no result: S1P4 ag, S1P4 antagonist, S1P3 antagonist)
CCc1nnc(NC(=O)CSc2nnc(-c3ccc(C)cc3)o2)s1	none (no result: S1P4 ag, S1P4 antagonist, S1P3 antagonist)
COc1ccc(S(=O)(=O)n2nc(C)cc2C)c(C)c1C	S1P4 ag 48 (no result: S1P3 antagonist) | S1P4 ag conf inactive | S1P1 agonist inactive
CN(C)Cc1c(-c2ccc(Cl)cc2)nc2ccccn12	none
CCc1cccc(CC)c1NC(=O)COC(=O)c1ccc2c(c1)S(=O)(=O)c1ccccc1C2=O	S1P4 ag 12 | S1P4 ag conf inactive | S1P1 agonist inactive
Cc1ccccc1CN1CCc2c(nc(N3CCC(C)CC3)[nH]c2=O)C1	none (no result: PGE2 EP2 inh, S1P4 ag, S1P4 antagonist, S1P3 antagonist)
CCCOc1ccc(C2C(C(=O)OC)=CN(CCOC)C=C2C(=O)OC)cc1	S1P4 ag 12 | S1P4 ag conf inactive | S1P1 agonist inactive
FC(F)(F)c1cnc(Oc2ccc(-c3nnco3)cc2)c(Cl)c1	none
COc1ccc2cc(C)c3nn(CC(=O)NC4CCCC4)c(=O)n3c2c1	none (no result: S1P4 ag, S1P4 antagonist, S1P3 antagonist)
O=C(NC(CO)C(=O)O)c1ccncc1 (centres undefined)	none (no result: S1P4 ag, S1P4 antagonist, S1P3 antagonist)
COc1ccc(CNC(=S)NC2CCCC2)cc1	S1P4 ag 11 | S1P4 ag conf inactive | S1P1 agonist inactive
CCn1c(C)cc(/C=C2/NC(=O)N(c3ccccc3)C2=O)c1C	none
O=C(Nc1cccc(C(F)(F)F)c1)c1snc2c(=O)[nH]cnc12	none (no result: S1P4 ag, S1P4 antagonist, S1P3 antagonist)
Cc1cc(N2CCCC(C(=O)Nc3ccc4c(c3)CCC4)C2)n2ncnc2n1 (centres undefined)	S1P4 ag 17 | S1P4 ag conf inactive | S1P1 agonist inactive
Cc1ccc(OCCn2cc(C3C(C#N)=C(N)Oc4n[nH]c(C)c43)c3ccccc32)cc1C (centres undefined)	none (no result: S1P4 ag, S1P4 antagonist, S1P3 antagonist)
COc1ccc(/C=N/N(C(C)=O)c2nc(-c3ccc(C)cc3)cs2)cc1	none (no result: S1P3 antagonist)
CC1(C)CC(n2c(=S)[nH]c3ccccc3c2=O)CCO1 (centres undefined)	none (no result: PGE2 EP2 inh)
COCCn1c(=NC(=O)c2ccc3c(c2)OCCO3)sc2cc(S(N)(=O)=O)ccc21	S1P4 ag 16 | S1P4 ag conf inactive | S1P1 agonist inactive
O=C(CN1C(=O)c2ccccc2C1=O)NC1(C(=O)O)CCCC1	none (no result: S1P4 ag, S1P4 antagonist, S1P3 antagonist)
CCNc1nc(N2CCCC2)nc(N2CCCC2)n1	none
CCN1CCN(CCNC(=O)c2ccc(/C=C3\Sc4ccccc4N(Cc4ccccc4F)C3=O)cc2)CC1	none
Cc1oc2c(c1C(=O)N1CCC(C(=O)c3nc4ccccc4s3)CC1)CCCC2	none (no result: PGE2 EP2 inh, S1P4 ag, S1P4 antagonist, S1P3 antagonist)
CCCn1c(=O)c(-c2nc3ccccc3[nH]2)c(O)c2ccccc21	none
COc1ccc(CNC(=O)CN2N=C(C(C)(C)C)Cn3c(cc4ccccc43)C2=O)cc1	none (no result: PGE2 EP2 inh, S1P4 ag, S1P4 antagonist, S1P3 antagonist)
Cc1ccc(NC(=O)C2CCCN2C(=O)Oc2ccccc2)cc1 (centres undefined)	S1P4 ag 14 | S1P4 ag conf inactive | S1P1 agonist inactive
